In all, about 87,000 compounds went through this assay and about 540 (0.62%) were called active. The rule behind the calls is not given here. The list comes from a sample in which actives are over-represented; it also holds similar structures and randomly drawn compounds. Measured potencies and affinities stand elsewhere.

This assay in a line: inhibitors of MT1-MMP promoter transcription, cell-based, luciferase reporter, luminescence (AID 618).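 Note: actives suppress MT1-MMP promoter-driven transcription so potencies describe inhibitors.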 The conditions noted are these: MT1-MMP promoter luciferase reporter cells. In general terms: Reporter assays use an easily measured gene product as a stand-in for the process of interest.
On to `CCOC(=O)CSc1nnc(N)s1`, for which the compound was called inactive. With `O=C(O)c1ccc(COc2ccccc2Cl)cc1`, the compound was called inactive. To `COc1cc(C(=O)N2CCN(C(=O)Cc3ccccc3)CC2)cc(OC)c1OC` belongs “inactive”; to `CCOc1ccc(-c2nnc(-c3cccs3)o2)cc1`, “inactive”.

Turning to `O=C(CSc1ccc(-c2nc3ccccc3[nH]2)cn1)N1CCN(C(=O)c2ccco2)CC1`, the compound was called inactive.

As for `CCOC(=O)CSC1=C(C#N)C(c2ccc(Cl)cc2)CC(=O)N1` (stereo unspecified), the result was inactive. To `O=C(CCC1CCCC1)Nc1ccc(OCC(=O)N2CCOCC2)cc1` belongs “inactive”.

Turning to `O=S(=O)(NCCOCC(F)(F)C(F)F)c1ccc2oc3ccccc3c2c1`, the call was inactive. To `COc1ccc(OCc2cccc(C(=O)O)c2)cc1` belongs “active”; to `N#Cc1c(NC(=O)CSc2nc(N)cc(=O)[nH]2)sc2c1CCCCCC2`, “inactive”. The same measure for `COc1ccc(C2C(C#N)=C(C)NC3=C2C(=O)c2ccccc23)cc1` (stereo unspecified): “inactive”; for `O=C(Nn1cnnc1)c1cc(-c2ccccn2)nc2ccccc12`: “inactive”. `C/C=C/COC(=O)c1[nH]c2c(c1C)C(=O)CC(c1ccco1)C2` (stereo unspecified): the outcome was active. The same measure for `Cn1c(=O)c2c(nc(NCc3ccccc3)n2Cc2ccc(F)cc2)n(C)c1=O`: “inactive”. Consider `CCOC(=O)N1CCC(N2C(=O)c3ccc(C(=O)O)cc3C2=O)CC1`, for which the result was inactive. Turning to `Cc1nc2cc(-c3cccc(F)c3)nn2c(C)c1CCC(=O)N1CCN(c2ccccn2)CC1`, the call was inactive. As to `O=c1cc(N2CCOCC2)[nH]c(=O)n1-c1ccc(Cl)cc1`, the compound was called inactive.

For the compound `Cn1cccc1Cc1nnc(SCC(=O)N2CCc3ccccc32)n1-c1ccc(F)cc1`, the compound was classed as inactive. To `CC(=O)CSc1nc2ccccc2s1` belongs “inactive”; to `O=C(CSc1nc2ccsc2c(=O)n1NC(=O)c1ccccc1)NCc1ccco1`, “inactive”; to `COC(=O)c1[nH]c2c(c1C)C(=O)CC(c1cccs1)C2` (stereo unspecified), “inactive”. To `CC1=CC(C)(C)N2C(=O)C3(C(C#N)=C(N)Oc4cc(O)ccc43)c3c(C)c(C)cc1c32` (stereo unspecified) belongs “inactive”. On to `Cc1csc2ncc(C(=O)Nc3ccc(C(F)(F)F)cc3)c(=O)n12`, for which the call was inactive. The same measure for `Cc1csc(NC(=O)CSc2nnc(-c3ccoc3C)o2)n1`: “inactive”; for `COc1ccc2sc(NC(C)=O)nc2c1`: “inactive”. The same measure for `COc1ccc(-c2nc(-c3ccccc3)c(-c3cc([N+](=O)[O-])ccc3C)[nH]2)cc1O`: “inactive”; for `NC(=O)CSc1nnc2sc3ccccc3n12`: “inactive”; for `COc1ccccc1-c1coc2c(CN3CCN(CCO)CC3)c(O)ccc2c1=O`: “inactive”. To `CN(C)c1nc(N)nc(-c2cccnc2)n1` belongs “inactive”; to `c1ccc(N2CCN(c3nc4cc5c(cc4s3)OCCO5)CC2)cc1`, “inactive”.

On to `N#CC1=C(N)Oc2cc(O)ccc2C1c1ccccc1` (stereo unspecified), for which the outcome was inactive. On to `CCOc1ccc(-c2cc(CCCC(=O)Nc3cccc(OC)c3)no2)cc1`, for which the outcome was inactive. On to `O=C(CCCSc1nnc(-c2cccs2)n1CC1CCCO1)c1ccccc1` (stereo unspecified), for which the outcome was inactive. Turning to `CCc1ccc2oc(-c3cc(N=Cc4cccc(OC)c4O)ccc3O)nc2c1`, the compound was called active.

Take `O=C(Nc1nc(-c2ccccn2)cs1)C1COc2ccccc2O1` (stereo unspecified): the result was inactive. As to `COc1ccc(N/C=C\C(=O)c2ccc3c(c2)OCO3)cc1`, the outcome was inactive. The same measure for `COc1ccc(C(=O)Nn2cnnc2)c(OC)c1`: “inactive”; for `CCc1ccc2oc(-c3cc(N)ccc3O)nc2c1`: “active”. To `CC(=O)Nc1c2c(nn1-c1ccc(C)cc1C)CSC2` belongs “inactive”; to `Cc1ccc2nc(C3CCN(C(=O)NCc4ccccc4)CC3)[nH]c2c1`, “inactive”; to `COC(=O)c1ccc(C(=O)OC)c(NC(=O)CCC(=O)O)c1`, “inactive”. As to `COc1ccc(S(=O)(=O)N2C3CCC2CC(NC(=O)NC2CCCCC2)C3)cc1` (stereo unspecified), the compound was classed as inactive.

`CC(C)n1c(-c2ccc(N(C)C)cc2)nc2ccccc21`: the call was inactive. The same measure for `Cc1ccc2oc(-c3ccc(NC(=O)CC(C)C)cc3)nc2c1`: “inactive”. For the compound `CCOC(=O)c1[nH]c(C)c(C(=O)OCC(=O)N2CCc3ccccc32)c1C`, the compound was called inactive. To `COCC(C)n1c(C)cc(C(=O)COC(=O)c2n[nH]c3ccccc23)c1C` (stereo unspecified) belongs “inactive”. The same measure for `Cc1cc(C)nc(N2CCN(c3nc(C)nc4c3oc3ccccc34)CC2)n1`: “inactive”; for `CCc1ccc(OCCNC(=O)c2ccc(S(=O)(=O)N(C)C)cc2)cc1`: “inactive”; for `CC(=Nc1ccccc1)C1=C(O)CSC1=O`: “inactive”.

Turning to `CC1=CC(C)(C)Nc2ccc(OC(=O)c3ccco3)cc21`, the compound was called active. The same measure for `CCOc1ccccc1OCCCC(=O)Nc1ccc(OC)nc1`: “inactive”; for `CCOC(=O)c1nn(-c2cc(C(=O)OC)cc(C(=O)OC)c2)cc1O`: “inactive”. For the compound `COc1ccc(S(=O)(=O)Cc2ccc(C(=O)N3CCN(c4cccc(C)c4)C(C)C3)o2)cc1` (stereo unspecified), the result was active.

As for `CC(C)(C)c1ccc(C2(C)NC(=O)N(CC(=O)Nc3ccc4c(c3)OCO4)C2=O)cc1` (stereo unspecified), the call was inactive. To `COC(=O)c1ccc(Nc2nc(C)cc(C)n2)cc1` belongs “inactive”. To `CCOC(=O)N1CCN(C(=O)c2ccccc2Oc2ccccc2)CC1` belongs “inactive”; to `COc1ccccc1N1CCN(C(=O)CSc2nnc(NC(=O)c3ccco3)s2)CC1`, “inactive”; to `Cc1cccc(NCc2ccccc2O)n1`, “inactive”. To `CC(C)(C)c1ccc(C(O)CCCN2CCC(C(O)(c3ccccc3)c3ccccc3)CC2)cc1` (stereo unspecified) belongs “active”; to `Cc1ccc(C(=O)N/N=C/c2sc(=O)n(Cc3cccc(C(=O)O)c3)c2Cl)cc1`, “inactive”; to `COC(=O)c1ccc(S(=O)(=O)c2ccccc2)c(N)c1`, “inactive”.

Take `Nc1cc(=O)[nH]c(SCc2nc3ccccc3n2Cc2ccccc2)n1`: the compound was classed as inactive. The same measure for `CN(C)c1ccc(N/C=C/C(=O)c2ccccc2)cc1`: “active”. For `O=C(NCc1ccccc1)C(c1cccnc1)N(Cc1ccco1)C(=O)c1ccccn1` (stereo unspecified), the compound was called inactive.

Regarding `c1ccc(-c2noc(-c3cccc4ccccc34)n2)cc1`, the compound was classed as inactive. In the case of `Cc1noc(C)c1CSc1nc2ccccc2c(=O)n1-c1ccccc1`, the compound was called inactive.

As to `CCc1nnc(NC(=O)C2COc3ccccc3O2)s1` (stereo unspecified), the call was inactive. For the compound `O=C1CC(C(=O)Nc2cccc3ccccc23)C2(CCCC2)O1` (stereo unspecified), the call was inactive.

With `Cc1cccn2c(=O)c3cc(C(=O)NCc4ccco4)c(=N)n(CCOCCO)c3nc12`, the compound was called inactive.

Take `COc1ccccc1C(=O)N1CCN(c2cccc(C(F)(F)F)c2)CC1`: the result was active. Turning to `Nc1nc(Nc2cccc(F)c2)nc2ccccc12`, the compound was classed as inactive. In the case of `CC(=O)Nc1cccc(Oc2ccc(-c3noc(C)n3)cc2)c1`, the result was inactive.

Take `C=CCn1c(SCc2c(C)noc2C)nc2ccccc2c1=O`: the outcome was active.

In the case of `Cn1c(C(=O)N2CCCC(C(=O)NCCc3ccccc3)C2)cc2sccc21` (stereo unspecified), the compound was classed as inactive. To `CC(C)COC(=O)CNc1n[nH]c(=S)[nH]c1=O` belongs “inactive”.

For `CN(C)c1ccc(NC(=O)CN2CCC(C(=O)c3ccc(F)cc3)CC2)cc1`, the outcome was inactive.

Consider `Cc1c(C(=O)OCC2CCCO2)[nH]c2c1C(=O)CC(c1ccco1)C2` (stereo unspecified), for which the call was inactive. Regarding `CCC1=C2CC[C@H]3C(=O)N(c4ccccc4)C(=O)[C@H]3[C@H]2[C@@]2(Cc3ccccc3)C(=O)N(CC(=O)OC)C(=O)N2C1=O`, the outcome was inactive. Regarding `CNc1cc([N+](=O)[O-])ccc1N/C=C/C(=O)c1cccs1`, the result was inactive. To `CCN(Cc1ccccc1)S(=O)(=O)c1ccc2oc(C(=O)O)c(C)c2c1` belongs “inactive”; to `CCCN=Cc1c(CCC)[nH]n(-c2nc3ccccc3s2)c1=O`, “inactive”. Take `Cc1oc2c(c1C(=O)c1ccccc1)C(=O)C(=O)c1ccccc1-2`: the compound was called active. To `COC(=O)C(C(=O)Nc1ncccn1)C1CCCCCC1` (stereo unspecified) belongs “inactive”; to `Cc1ccnn1CCSCC(=O)O`, “inactive”. Consider `COc1ccc(-c2nnn(CCC(=O)O)n2)cc1`, for which the call was inactive.

`c1ccc(-c2n[nH]c(-c3ccccn3)n2)cc1`: the outcome was inactive.

With `CCOc1ccccc1NC(=O)C1C2C=CC(C2)C1C(=O)O` (stereo unspecified), the compound was called inactive. To `CCOc1ccc(OCc2ccc(C(=O)N3CCCC3)o2)cc1` belongs “inactive”; to `Nc1nc(-c2nc3ccccc3[nH]2)cs1`, “inactive”; to `CCOC(=O)CSC1=C(C#N)C(c2ccc(C)o2)CC(=O)N1` (stereo unspecified), “active”. To `COc1ccc(-c2cc3nc(C)cc(C)n3n2)cc1` belongs “inactive”. To `O=C(Cc1ccc(F)cc1)NCCc1ccccc1` belongs “inactive”; to `COc1ccc(CCNS(=O)(=O)c2ccc(N3CCCC3=O)cc2)cc1`, “inactive”; to `O=C(Cc1cccs1)NCc1cccs1`, “inactive”. For `Cc1ccsc1C(=O)OCc1csc(-c2ccccc2)n1`, the compound was classed as active. To `O=C(O)c1ccc(COc2ccc(CO)cc2Cl)cc1` belongs “inactive”; to `CCc1nnc(NC(=O)CSc2nc3c(cc2C#N)CCCC3)s1`, “inactive”; to `Cc1cc(C)n(C(=O)c2nn(C)c(C)c2[N+](=O)[O-])n1`, “inactive”. As to `Nc1cccc2cnccc12`, the outcome was inactive.

On to `N#Cc1c(/N=C/c2cccs2)sc2c1CCC2`, for which the outcome was inactive. To `CN1CCN(c2ccccc2NC(=O)c2ccc(-c3ccccc3)cc2)CC1` belongs “inactive”; to `COc1ccccc1NC(=O)c1ccc(COc2ccccc2OC)o1`, “inactive”; to `CC1=C(C(=O)OCc2ccccc2)C(c2ccco2)C2=C(CC(C)(C)CC2=O)N1` (stereo unspecified), “inactive”. The same measure for `O=C1C(=O)c2ccc(-c3ccccc3)cc2-c2ccccc21`: “inactive”; for `CCOc1cc(OCC)cc(C(=O)O)c1`: “inactive”; for `CC1(C)CC(=O)C(C2C3=C(CC(C)(C)CC3=O)Oc3ccccc32)=C(O)C1` (stereo unspecified): “inactive”. As to `CN1Cc2cc(C(=O)c3ccccc3O)cnc2NC1=O`, the compound was called inactive. In the case of `O=C(C1CCCN(Cc2ccccc2)C1)N1CCCCC1` (stereo unspecified), the compound was classed as inactive. Regarding `COc1ccc(-c2nc(C#N)c(N3CCOCC3)o2)cc1OC`, the outcome was inactive. To `COc1ccc(-n2nnnc2S(=O)(=O)Cc2ccc(C(=O)O)cc2)cc1` belongs “inactive”; to `CCCn1c(N)c(C(=O)CSc2nc(C)cs2)c(=O)[nH]c1=O`, “inactive”; to `O=C(O)CCC(=O)c1c[nH]c2ccccc12`, “inactive”. The same measure for `COc1ccc(-c2cc3nc4n(c(=O)c3s2)CCC4)cc1`: “active”.

Consider `Cc1cc(OCCCCCNCCO)cc(C)c1Cl`, for which the outcome was inactive. The same measure for `O=C(CSc1nnc(-c2ccccc2)n1Cc1ccco1)Nc1ccc(S(=O)(=O)N2CCCC2)cc1`: “inactive”.

For `CCCC(=O)N1CC(=O)Nc2ccc(F)cc2C1c1ccccc1` (stereo unspecified), the compound was classed as inactive.

On to `COC(=O)c1cccc(NC(=O)c2cnoc2C)c1`, for which the compound was called inactive.

Take `COc1ccc(N=C2NN=C(c3ccc4c(c3)OCCO4)CS2)cc1`: the compound was called inactive. To `O=C(O)CCc1nn2cnc3sc4c(c3c2nc1=O)CCCC4` belongs “inactive”; to `Cc1ccnc(SCC(=O)N2CCN(c3ccccc3)CC2)n1`, “inactive”; to `Cc1ccc2ccc(C3C(=O)c4ccccc4C3=O)nc2c1`, “inactive”.

For the origin of these results see PubChem BioAssay AID618 (Sanford-Burnham Center for Chemical Genomics, 2007).
